# Bioassay records (PubChem BioAssay)
# Compounds with a hit are over-represented: about 21% of the library has one in this group of screens.
# Pf growth 96h – inhibits malaria parasite growth, 96 h | AID 504834 | Potency, µM (titrated, usually from 28.7 µM), without a hit: at the highest dose activity change, negative = inhibition, usual class: inhibitors | 320,000 compounds, 6.9% hits | P. falciparum luciferase reporter growth, 96 h; note: potency is the fitted concentration of half-maximal effect; % is set by controls: 0 for no effect and ±100 for the full control effect
#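 Readout is luminescence from an integrated firefly luciferase in P. falciparum. Red cells, 2% hematocrit and 0.05% parasitemia final, were cultured with compound through two parasite generations (96 hours) at 37 C, 5% CO2.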
# SARS PLpro yeast – SARS-CoV PLP inhibition in yeast | AID 485353 | 330,000 compounds, 0.19% hits | Potency, µM (doses to about 32.9 µM), for the others: top-dose activity, positive = growth rescue, usual class: activators | S. cerevisiae expressing SARS-CoV PLpro, growth rescue; calls by dose curve; note: potency is the fitted concentration of half-maximal effect; 0% is about no effect; nearly all actives have a fitted effect of over 55% in size
# Shiga inhibitor – Shiga toxin inhibition; inhibition, % at 38.7 µM; Vero cells, Shiga toxin protein synthesis inhibition reporter; 290,000 compounds, 9.2% hits; in the data active = inhibition mostly above about 28%, no sharp cut-off; inactive = mostly below about 43%; note: 0% is about no effect
# Pf growth 48h – inhibits P. falciparum growth in the first generation, 48 h; P. falciparum luciferase growth in erythrocytes, 48 h; Potency, µM (titrated, usually from 28.7 µM), without a hit: at the highest dose activity change, negative = inhibition, most hits filed as inhibitors; 310,000 compounds, 5.9% hits; AID 504832; note: potency is the fitted concentration of half-maximal effect; % is set by controls: 0 for no effect and ±100 for the full control effect
#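 Parasite viability was followed by luminescence of a genomically integrated firefly luciferase. Cultures held 0.1% parasitemia at 2% hematocrit (final), incubated under 5% CO2 at 37 C.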
# Cycloheximide cs – counter-screen hit for Shiga toxin inhibitors, cycloheximide; 300,000 compounds, 12% hits; max response, %; cell reporter, cycloheximide protein synthesis inhibition counterscreen; in the data active = max response mostly above about 13%, no sharp cut-off; inactive = mostly below about 14%; note: read at 38.3 µM for the half of the compounds with a filed dose; 0% is about no effect
# NS1 function inh – influenza NS1 inhibition | Potency, µM (highest dose often 46.1 µM), without a hit: at the highest dose activity, positive = more growth | 270,000 compounds, 0.4% hits; calls by dose curve; note: potency is the fitted concentration of half-maximal effect; actives are rising curves; nearly all actives have a fitted effect of over 50% in size
#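 S. cerevisiae expressing influenza A NS1, grown in glucose, washed, then diluted 1:100 into pH 6.0 -URA galactose medium with 23 nl compound. Growth recovery read as OD600; NS1-free strain serves as control.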
# An asterisk follows results filed as active; i = inactive; u = inconclusive; x = no result shown; [ ] = dose if it differs, or a comment. Unless noted, calls come from the whole dose curve; as a rule, active = well fitted inhibition curve with a large enough effect; inconclusive = small, poorly fitted or top-dose-only effect, or another doubt; inactive = no such curve, though single readings can be large or run the other way.
SMILES,Pf growth 96h,SARS PLpro yeast,Shiga inhibitor,Pf growth 48h,Cycloheximide cs,NS1 function inh
CCN(CC)S(=O)(=O)c1ccc(C)c(NC(=O)CNCCN(C(C)C)C(C)C)c1,3%,1%,49,2%,2,3%
O=S(=O)(Nc1ccccn1)c1cc(Cl)ccc1Cl,22%,0%,4,x,-5,4%
CCC(=O)Nc1ccc(NC(=O)c2cccc3c(Br)cccc23)cc1,6.6µM*,26%,-12,16%,2,-4%
O=C(CCN1C(=O)/C(=C\c2ccccc2)SC1=S)NNC(=O)c1cccnc1,-47%,17%,8,14%,2,1%
COc1cccc(NC(=O)c2cccc(C(=O)Nc3cccc(OC)c3)c2)c1,-26%,0%,1,70%,7,-3%
Cc1cc2c(cc1S(=O)(=O)C(C)CC(=O)NCc1ccco1)OCC(=O)N2 (stereo unspecified),-19%,2%,-2,30%,-3,-1%
CCc1ccc2c(c1)C(c1ccc([N+](=O)[O-])cc1)=NNC(c1ccc(Br)cc1)=N2,-24%,-7%,19,9.3µM*,1,8%
Cc1ccc(Nc2nc(N)nc(CSCCO)n2)cc1,64%,1%,60*,110%,31*,2%
CC(Cc1cccs1)NC(=O)Nc1ccc(F)cc1 (stereo unspecified),17%,5%,48,x,50*,-49%
O=C(Cc1n[nH]c(=O)c2ccccc12)NC(c1ccccc1)c1ccccc1,u,1%,39,32%,16*,13%
COC(=O)c1ccc(COC(=O)c2cccn2C)o1,39%,-3%,140*,65%,24*,-11%
CCOCCCn1c(=NC(=O)c2ccc(OC)c(OC)c2)c(C#N)cc2c(=O)n3cccc(C)c3nc21,x,1%,-11,2.3µM*,-1,2%
COc1cccc(C(=O)NNC(=O)Cc2ccc(Cl)cc2)c1,2.9µM*,-1%,-14,5%,-2,16%
NC1=NC(=O)/C(=C/c2c(OS(=O)(=O)c3ccc(Cl)cc3)ccc3ccccc23)S1,45%,-6%,21,-1%,-6,u
CC1(C)CC(N(Cc2ccc(F)cc2)C(=O)c2ccc(F)cc2)CCO1 (stereo unspecified),-3%,-1%,-4,7%,-4,1%
CC(C)[C@H](NC(=O)c1ccccc1Cl)C(=O)Nc1ccc(S(=O)(=O)Nc2nccs2)cc1,x,2%,x,x,x,x
Cc1ccc(NC(=O)Cn2nnc3ccccc3c2=O)cc1,23%,2%,63,96%,32*,x
O=C(CCN1C(=O)/C(=C/C=C/c2ccccc2)SC1=S)Nc1cccnc1,8%,14%,86*,48%,47*,17%
CC(C)N(C(=O)Nc1ccc2nccnc2c1)C(C)C,81%,-1%,41,121%,25,-5%
COc1ccnc(Oc2ccc(C)cc2C)c1C#N,42%,u,11,-4%,18*,-9%
C=CCc1c(O)c(CC)cc2c(C)cc(=O)oc12,-2%,-3%,-9,-25%,-2,-43%
Cc1cccc(NC(=O)c2ccc(NCC3CCCO3)c([N+](=O)[O-])c2)c1 (stereo unspecified),u,18%,2,6%,19*,3%
COc1cc(C(=O)Nc2ccc(O)cc2C(=O)O)ccc1OC(C)=O,4%,-4%,-16,34%,-3,13%
CC(Sc1ccc2c(c1)OCCO2)C(=O)Nc1ccc(N2CCOCC2)cc1 (stereo unspecified),95%[5.75 µM],-1%,18,-30%[5.75 µM],31,x
C/C(=N\NC(=O)COc1ccc(C#N)cc1)c1ccc(N2CCOCC2)cc1,2%,-13%,26*,5%,6,20%
Cc1ccc(NS(=O)(=O)c2ccc(Br)s2)cc1S(=O)(=O)N1CCOCC1,42%,1%,13,-16%,5,1%
CC(=O)Nc1sc(NC(=O)c2ccccc2)nc1-c1cccs1,-28%,-5%,14,-3%,21,-8%
CC(=O)[C@@]1(N=Nc2ccc(S(N)(=O)=O)cc2)CCOC1=O,x,x,x,x,x,4%
CCOn1c(=O)c(-c2cc(OC)ccc2OC)[n+]([O-])c2ccccc21,u,0%,-5,-54%,-2,-2%
